A short description of assay [1]: rapamycin-like changes in RPL19A-GFP expression – cell-based, S. cerevisiae, multiplex flow cytometry, primary screen (AID 1862; in the data active = percent of DMSO control GFP below about 86%;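 note: lower values mimic rapamycin by blocking the RPL19A rise seen in DMSO cells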). The following applies: S. cerevisiae RPL19A-GFP strain, flow cytometry fluorescence, 3 h; at 10 µM; stronger effect = lower value.
Assay [2] in a line: TOR pathway GLN3 branch reporter MEP2-GFP changes – S. cerevisiae, multiplex flow cytometry, primary screen (AID 1867;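 active = GFP response, as percent of the DMSO control, above the screen-wide mean plus 3 SD, about 139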;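 note: median GFP channel fluorescence of barcode-gated MEP2-GFP cells measured by flow cytometry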). The following applies: S. cerevisiae MEP2-GFP strain, 3 h, at 10 µM, stronger effect = higher value, 100% means same as DMSO wells. A general note: In flow cytometry, cells or beads pass a laser one at a time.
Assay [3] is described as follows: TOR pathway RTG branch CIT2 reporter changes – S. cerevisiae, GFP fusion, multiplex flow cytometry, primary screen (AID 1870;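 active = percent response above a set limit, the screen-wide mean plus 3 SD, cut at about 130% in these data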;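 note: barcoded CIT2-GFP strain pooled with four other GFP strains with rapamycin as positive control; median GFP fluorescence per well over plate mean of DMSO wells so 100% = DMSO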). The following applies: S. cerevisiae CIT2-GFP expression, 3 h, at 10 µM, stronger effect = higher value.
The nature of assay [4]: TOR pathway LAP4-GFP level changes – S. cerevisiae, multiplex flow cytometry, primary screen (AID 1873;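 active = GFP signal, as percent of the solvent control, above the screen mean plus 3 SD, about 149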). The conditions noted are these: S. cerevisiae LAP4-GFP expression, 3 h, at 10 µM, stronger effect = higher value.
Assay [5] in a line: yeast AGP1-GFP level changes, GLN3 branch – cell-based, multiplex flow cytometry, S. cerevisiae, primary screen (AID 1887;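 active = GFP signal above the screen-wide mean plus 3 SD, that is over about 124.5% of the solvent control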;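 note: AGP1-GFP fusion strain of S. cerevisiae within a five-strain barcoded multiplex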). The following applies: 3 h, at 10 µM, stronger effect = higher value.
The nature of assay [6]: reduced mouse 2C T cell binding to pMHC/ICAM-1 vesicles – MLPCN validation set, flow cytometry, LFA-1/ICAM-1 modulator project, pilot screen (AID 2523;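 active = response below a set limit, under 55% cells CD8-positive and vesicle-bound, and CD8 cells' 90th-percentile brightness under 279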;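 for vesicle binding response: mean PE anti-B7-1 fluorescence of CD8+ cells relative to row control; 100% = QL9-loaded vesicles with DMSO vehicle in the same plate row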). The following applies: 2C mouse CD8+ T cells, at 7 µM, stronger effect = lower value; double positive events: measured here: CD8+/vesicle+ event percentage.
Assay [7] concerns the target Integrin beta-1 (Homo sapiens) + Integrin alpha-4 (Homo sapiens) (UniProt P13612+P05556). The assay is described as follows: alpha4beta1 integrin LIBS antibody binding reduction – U937 cells, HUTS-21 mAb, flow cytometry, validation set, VLA-4 allosteric modulator project, pilot screen (AID 2674;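 active = inhibition above 50%, about 3 SD of the validation set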;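 note: antibody binding induced by the VLA-4 ligand LDV present at three times its Kd; 0% = LDV ligand with antibody and no compound and 100% = antibody without LDV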). The following applies: HUTS-21 LIBS mAb binding, at 6.7 µM, stronger effect = higher value, binding induced by LDV ligand.

Assay [8] is described as follows: calorie-restriction mimetic ROS inhibitors, yeast – validation compound set, pilot screen (AID 2706;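 active = superoxide response below 65% of plate, a cut near 3 SD across the whole screen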;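 note: yeast exposed to compound for one week at 30 degrees C before staining; 100% = mean of all compound wells on the same plate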). The following applies: S. cerevisiae aging, superoxide DHE fluorescence; at 10 µM, stronger effect = lower value.
Assay [9] deals with Beta-adrenergic receptor kinase 1 (Homo sapiens) (UniProt P25098). The assay can be described thus: GRK2 binders displacing RNA aptamer, biochemical, validation, human GRK2, bead flow cytometry (AID 488806;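 active = aptamer binding inhibition above 30%, about 3 SD of noise from non-fluorescent compounds; inactive = inhibition at or below 30%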). The conditions noted are these: bead-bound GRK2, FAM-aptamer displacement, at 10 µM, stronger effect = higher value.
For assay [10], the target named is AP-2 complex subunit beta (Homo sapiens) (UniProt P63010). The assay can be described thus: beta-arrestin/AP2 interaction blockers – biochemical, validation set, GST-AP2 beads, flow cytometry, pilot screen (AID 504541;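 active = inhibition above 54%, about 3 SD of non-fluorescent compounds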;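 note: AP2 carries R879A mutation and is captured from E. coli lysate; bead-bound FITC arrestin peptide fluorescence measuring arrestin peptide binding to AP2; 0% = DMSO wells and 100% = excess unlabeled arrestin peptide control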). The following applies: FITC arrestin peptide, at 10 µM, stronger effect = higher value, AP2 beta2 appendage fragment, R879A mutant.
Assay [11] in a line: cytosolic pH regulators acting via V-ATPase – S. cerevisiae, pHLuorin, HTS validation (AID 504600; in the data active = response above about 15%;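 note: plate controls were DMSO for no effect and reference compound for full effect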). The conditions noted are these: V-ATPase proton transport, at 10 µM, stronger effect = higher value.
Assay [12] concerns anti-desmoglein-3 scFv antibody binding to human DSG3. The assay is described as follows: blockers of pathogenic pemphigus antibody–desmoglein-3 binding – biochemical, validation compound set, bead-based, flow cytometry, pilot screen (AID 588368).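 Note: signal is the median channel fluorescence of bead-bound GFP antibody.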 The conditions noted are these: Protein G beads, DSG3-Fc, scFv-GFP binding, at 10 µM, stronger effect = lower value.
Assay [13] is described as follows: Nile Red efflux blockade in pump-expressing yeast – validation compound set, multiplex, phenotypic, pilot screen (AID 588506;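 active = efflux inhibition above 0.42, the validation set average plus 4 SD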;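 note: Nile Red retained in cells so higher fluorescence means more efflux inhibition; 0 = negative control wells and 1 = enniatin B 25 µM full block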). The following applies: S. cerevisiae pump-expressing triplex, Nile Red efflux flow cytometry; at 10 µM; stronger effect = higher value; the pumps come from Candida albicans.
Assay [14] concerns the target ATP-binding cassette sub-family B member 6 (Homo sapiens) (UniProt Q9NP58). The assay is described as follows: blockers of ABCB6-driven porphyrin uptake – K562-ABCB6 cells, flow cytometry, validation set, pilot screen (AID 588550;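 active = inhibition above the screen-wide mean plus 3 SD, about 51%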;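 note: 0% = DMSO wells and 100% = benzethonium chloride 70 µM positive control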). The following applies: K562-ABCB6 porphyrin accumulation, 1 h, at 10 µM, stronger effect = higher value.
Assay [15] in a line: AML differentiation inducers, ER-HoxA9 marrow cells – cell-based, GFP/MAC1 double positive, flow cytometry, validation set, primary screen (AID 588685;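 active = differentiation response of at least 50%, scaled between solvent and reference control, from cells with both markers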;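 note: compound exposure lasts four days before antibody staining and flow analysis; 0% = DMSO wells and 100% = 5 µM fulvestrant positive control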). The conditions noted are these: stronger effect = higher value, normalized: vehicle 0, fulvestrant 100.

Inconclusive results are not listed. Active and inactive are the calls of the source.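 Rule for the calls, unless noted: active = binding below the plate cutoff, the plate median minus 3 SD, with a reading above zero; inconclusive = below the plate cutoff but reading exactly zero; inactive = the rest.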 Peptide text beside a SMILES is read from it. * marks the point of attachment. Boc = CC(C)(C)OC(=O)*

ATP-binding cassette sub-family B member 6 (Homo sapiens), sequence (Q9NP58 whole entry, looked up): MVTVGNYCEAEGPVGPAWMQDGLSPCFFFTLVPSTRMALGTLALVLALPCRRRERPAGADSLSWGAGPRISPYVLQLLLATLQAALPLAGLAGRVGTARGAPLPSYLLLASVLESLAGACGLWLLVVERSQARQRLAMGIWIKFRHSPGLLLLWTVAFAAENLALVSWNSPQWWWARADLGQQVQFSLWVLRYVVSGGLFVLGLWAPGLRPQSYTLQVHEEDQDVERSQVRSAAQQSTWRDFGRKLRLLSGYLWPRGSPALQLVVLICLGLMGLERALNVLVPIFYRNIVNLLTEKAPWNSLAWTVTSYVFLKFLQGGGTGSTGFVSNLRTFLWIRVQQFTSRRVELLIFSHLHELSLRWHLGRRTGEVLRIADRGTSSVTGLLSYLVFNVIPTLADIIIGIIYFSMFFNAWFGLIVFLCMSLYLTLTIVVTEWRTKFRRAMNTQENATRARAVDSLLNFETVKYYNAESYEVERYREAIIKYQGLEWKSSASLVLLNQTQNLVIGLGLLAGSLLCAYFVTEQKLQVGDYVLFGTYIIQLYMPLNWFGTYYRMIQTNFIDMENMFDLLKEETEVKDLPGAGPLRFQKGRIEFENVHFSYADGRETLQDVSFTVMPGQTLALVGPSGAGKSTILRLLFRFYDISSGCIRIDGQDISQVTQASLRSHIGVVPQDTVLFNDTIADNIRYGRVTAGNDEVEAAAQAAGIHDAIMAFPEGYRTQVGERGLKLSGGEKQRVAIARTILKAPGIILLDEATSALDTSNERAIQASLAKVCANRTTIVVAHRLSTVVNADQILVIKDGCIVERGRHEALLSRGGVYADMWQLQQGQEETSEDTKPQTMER
AP-2 complex subunit beta (Homo sapiens), sequence (P63010 whole entry, looked up, the tested form may be a part, one chain of several): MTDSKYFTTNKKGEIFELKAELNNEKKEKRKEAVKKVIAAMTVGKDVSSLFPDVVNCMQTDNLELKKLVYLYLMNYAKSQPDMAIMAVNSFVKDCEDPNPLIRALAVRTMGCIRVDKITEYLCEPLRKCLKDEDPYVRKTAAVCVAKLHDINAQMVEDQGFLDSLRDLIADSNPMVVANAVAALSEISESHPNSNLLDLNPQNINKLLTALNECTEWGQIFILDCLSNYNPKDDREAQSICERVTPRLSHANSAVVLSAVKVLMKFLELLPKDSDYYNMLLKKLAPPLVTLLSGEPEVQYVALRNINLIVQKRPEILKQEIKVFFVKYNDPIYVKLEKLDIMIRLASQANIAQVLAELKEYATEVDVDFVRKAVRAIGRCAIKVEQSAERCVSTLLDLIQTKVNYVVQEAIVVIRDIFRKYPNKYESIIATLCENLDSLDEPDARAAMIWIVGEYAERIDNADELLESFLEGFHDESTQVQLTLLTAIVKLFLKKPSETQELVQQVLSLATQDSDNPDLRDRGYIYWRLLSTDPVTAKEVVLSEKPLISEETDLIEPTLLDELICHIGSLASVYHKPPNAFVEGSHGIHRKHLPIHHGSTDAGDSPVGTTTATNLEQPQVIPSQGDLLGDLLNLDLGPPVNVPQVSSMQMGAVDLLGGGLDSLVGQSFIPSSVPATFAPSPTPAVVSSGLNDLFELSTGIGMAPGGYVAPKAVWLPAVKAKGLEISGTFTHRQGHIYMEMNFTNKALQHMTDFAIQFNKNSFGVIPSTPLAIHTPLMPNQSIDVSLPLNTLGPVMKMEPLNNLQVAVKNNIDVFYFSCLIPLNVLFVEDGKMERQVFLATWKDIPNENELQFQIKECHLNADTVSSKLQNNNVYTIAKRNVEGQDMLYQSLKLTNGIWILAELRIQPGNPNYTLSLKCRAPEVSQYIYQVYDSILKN
Integrin beta-1 (Homo sapiens) + Integrin alpha-4 (Homo sapiens), sequence (P05556 whole entry, looked up): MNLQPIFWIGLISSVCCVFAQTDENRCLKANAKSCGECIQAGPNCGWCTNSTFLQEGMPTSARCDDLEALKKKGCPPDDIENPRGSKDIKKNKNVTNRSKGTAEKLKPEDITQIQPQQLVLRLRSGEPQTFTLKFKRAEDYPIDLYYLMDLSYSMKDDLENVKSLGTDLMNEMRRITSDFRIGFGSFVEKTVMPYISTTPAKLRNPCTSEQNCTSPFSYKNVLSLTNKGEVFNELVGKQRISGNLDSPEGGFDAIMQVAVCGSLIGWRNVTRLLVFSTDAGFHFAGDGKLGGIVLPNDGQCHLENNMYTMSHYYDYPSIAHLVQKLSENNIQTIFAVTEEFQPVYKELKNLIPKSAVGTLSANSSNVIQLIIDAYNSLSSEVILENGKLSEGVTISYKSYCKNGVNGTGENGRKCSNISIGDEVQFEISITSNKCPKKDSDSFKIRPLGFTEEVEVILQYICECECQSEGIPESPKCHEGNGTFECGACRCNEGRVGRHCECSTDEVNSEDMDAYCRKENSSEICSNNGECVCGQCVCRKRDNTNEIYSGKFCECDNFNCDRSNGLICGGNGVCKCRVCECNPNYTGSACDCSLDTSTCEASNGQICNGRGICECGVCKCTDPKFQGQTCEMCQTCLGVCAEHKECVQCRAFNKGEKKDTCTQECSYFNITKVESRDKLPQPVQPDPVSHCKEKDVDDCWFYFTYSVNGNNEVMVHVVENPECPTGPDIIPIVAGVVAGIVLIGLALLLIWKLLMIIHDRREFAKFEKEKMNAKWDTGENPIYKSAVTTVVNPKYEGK
Integrin beta-1 (Homo sapiens) + Integrin alpha-4 (Homo sapiens), sequence (P13612 whole entry, looked up): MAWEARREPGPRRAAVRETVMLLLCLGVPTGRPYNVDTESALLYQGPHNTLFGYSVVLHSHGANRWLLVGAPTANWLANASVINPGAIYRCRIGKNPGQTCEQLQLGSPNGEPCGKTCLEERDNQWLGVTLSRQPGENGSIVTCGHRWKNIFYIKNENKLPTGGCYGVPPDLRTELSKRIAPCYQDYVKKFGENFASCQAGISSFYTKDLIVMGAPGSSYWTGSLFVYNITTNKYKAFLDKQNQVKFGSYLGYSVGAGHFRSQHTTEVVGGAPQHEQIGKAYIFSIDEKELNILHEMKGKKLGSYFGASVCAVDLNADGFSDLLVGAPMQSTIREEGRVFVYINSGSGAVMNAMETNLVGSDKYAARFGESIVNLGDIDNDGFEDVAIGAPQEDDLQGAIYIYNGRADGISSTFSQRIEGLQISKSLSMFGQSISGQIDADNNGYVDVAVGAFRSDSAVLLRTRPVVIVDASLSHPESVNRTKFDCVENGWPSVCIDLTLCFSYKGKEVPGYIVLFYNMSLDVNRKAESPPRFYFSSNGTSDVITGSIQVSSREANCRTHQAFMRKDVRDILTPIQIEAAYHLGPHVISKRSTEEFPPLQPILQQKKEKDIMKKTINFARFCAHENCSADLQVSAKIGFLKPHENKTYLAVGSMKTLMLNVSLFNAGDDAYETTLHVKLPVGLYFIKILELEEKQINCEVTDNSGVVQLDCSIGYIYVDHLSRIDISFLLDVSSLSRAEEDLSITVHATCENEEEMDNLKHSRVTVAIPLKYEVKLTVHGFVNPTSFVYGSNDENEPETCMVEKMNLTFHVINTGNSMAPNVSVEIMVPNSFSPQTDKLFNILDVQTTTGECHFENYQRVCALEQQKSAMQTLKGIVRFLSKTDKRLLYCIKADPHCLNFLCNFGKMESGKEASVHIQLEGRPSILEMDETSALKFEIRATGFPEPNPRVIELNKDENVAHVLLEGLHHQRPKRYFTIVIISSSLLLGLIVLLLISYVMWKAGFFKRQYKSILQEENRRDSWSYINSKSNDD
Beta-adrenergic receptor kinase 1 (Homo sapiens), sequence (P25098 whole entry, looked up): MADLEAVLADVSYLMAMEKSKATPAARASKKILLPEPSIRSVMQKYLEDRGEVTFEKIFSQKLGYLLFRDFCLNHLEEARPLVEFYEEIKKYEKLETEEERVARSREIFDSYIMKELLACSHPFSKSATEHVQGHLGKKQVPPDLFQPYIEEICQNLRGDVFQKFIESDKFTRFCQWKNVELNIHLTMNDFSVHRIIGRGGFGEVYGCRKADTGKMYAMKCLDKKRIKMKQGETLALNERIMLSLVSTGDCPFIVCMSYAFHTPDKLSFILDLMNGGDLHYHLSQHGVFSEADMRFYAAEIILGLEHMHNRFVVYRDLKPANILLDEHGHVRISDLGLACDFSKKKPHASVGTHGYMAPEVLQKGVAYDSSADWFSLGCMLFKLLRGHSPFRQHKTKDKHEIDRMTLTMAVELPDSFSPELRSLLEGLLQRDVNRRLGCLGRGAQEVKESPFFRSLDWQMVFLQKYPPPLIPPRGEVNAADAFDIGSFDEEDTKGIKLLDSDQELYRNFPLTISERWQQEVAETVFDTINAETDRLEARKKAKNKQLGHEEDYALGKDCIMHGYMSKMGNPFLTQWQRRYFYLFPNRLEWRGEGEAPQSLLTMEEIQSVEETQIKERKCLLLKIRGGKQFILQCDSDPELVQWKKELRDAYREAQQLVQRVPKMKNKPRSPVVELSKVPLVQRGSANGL

As a reminder, the inhibition is the change of the read-out against control, counted positive when it falls. In the case of `COc1ccc(-c2noc(CCc3ccccc3)n2)cc1`, the percent of DMSO control GFP in assay [1] was 103% (inactive). Besides, the GFP response vs DMSO in assay [2] is 109% (inactive); in assay [4], 101% (inactive). The percent response of DMSO control in [3] was 90% (inactive). Moreover, the GFP response, % of DMSO in assay [5] is 91.8% (inactive). The molecule further came in with a double positive events in assay [6] of 56.4%. The vesicle binding response in assay [6] is 174% (inactive). The inhibition in assay [7] is 4.42% (inactive); in [10], 4.14% (inactive); in assay [14] it was 0% (inactive). Also, the superoxide response (% of plate) in assay [8] was 99.8% (inactive). The aptamer binding inhibition in assay [9] is 0% (inactive). Further, the response in assay [11] is -3.58% (inactive). The binding (% of control) in [12] is 111% (inactive). The efflux inhibition (fraction of control) in assay [13] was 0.48 (active). In assay [15], the differentiation response was -0.2% (inactive).
For the molecule `CCS(=O)(=O)CCn1c([N+](=O)[O-])cnc1C`, the percent of DMSO control GFP in assay [1] was 96.4% (inactive). Moreover, the GFP response vs DMSO was 106% (inactive) in assay [2] and 94.3% (inactive) in assay [4]. Besides, the percent response of DMSO control in assay [3] was 95.9% (inactive). For the same molecule, the GFP response, % of DMSO in [5] was 97.8% (inactive). For the same molecule, the double positive events in [6] worked out at 47.3%. For the same molecule, the vesicle binding response in [6] was 136% (inactive). Moreover, the figures for the inhibition in assay [7], in assay [10] and in assay [14] were 12.8% (inactive), -4.86% (inactive) and 4% (inactive), respectively. Besides, the superoxide response (% of plate) in assay [8] is 108% (inactive). The aptamer binding inhibition in [9] is 8% (inactive). The response in assay [11] was 5.33% (inactive). The binding (% of control) in assay [12] was 99.1% (inactive). The efflux inhibition (fraction of control) in assay [13] was 0.18 (inactive). Further, the differentiation response in assay [15] is -5.05% (inactive).
With `CC(=O)NCCCCCCNC(C)=O`, the percent of DMSO control GFP in assay [1] was 106% (inactive). For the same molecule, the GFP response vs DMSO is 92.8% (inactive) in assay [2] and 90.3% (inactive) in assay [4]. Also, in assay [3], the percent response of DMSO control is 110% (inactive). Moreover, the GFP response, % of DMSO in [5] was 106% (inactive). In assay [6], this molecule gave a double positive events of 55.5%. Also, the vesicle binding response in assay [6] was 198% (inactive). In addition, the inhibition in [7] is 4.42% (inactive); in assay [10], -11.9% (inactive); in assay [14], 5% (inactive). Besides, in [8], the superoxide response (% of plate) was 85.1% (inactive). Besides, the aptamer binding inhibition in assay [9] is -1% (inactive). The response in assay [11] is 6% (inactive). Also, the binding (% of control) in assay [12] is 94.1% (inactive). The efflux inhibition (fraction of control) in assay [13] is -0.31 (inactive). Further, the differentiation response in [15] is -22.8% (inactive).
Turning to `CC(C)(C)OC(=O)N1CCCC1C(=O)NC(Cc1ccccc1)C(=O)O` (stereo not drawn) (Boc-Pro-Phe-OH; configuration not given here), the percent of DMSO control GFP in assay [1] was 101% (inactive). In addition, the figures for the GFP response vs DMSO in assay [2] and in [4] were 98.9% (inactive) and 104% (inactive), respectively. Further, the percent response of DMSO control in [3] was 104% (inactive). Further, in [5], the GFP response, % of DMSO is 102% (inactive). Also, in assay [6], the double positive events came to 61.4%. Also, the vesicle binding response in assay [6] was 186% (inactive). In addition, the results for the inhibition in assay [7], in assay [10] and in assay [14] were 13.8% (inactive), 9.73% (inactive) and 10% (inactive), respectively. Further, in assay [8], the superoxide response (% of plate) was 92.5% (inactive). For the same molecule, the aptamer binding inhibition in assay [9] was -1% (inactive). In [11], the response is 4.48% (inactive). Further, the binding (% of control) in [12] was 101% (inactive). The efflux inhibition (fraction of control) in [13] was 0.22 (inactive). Besides, the differentiation response in assay [15] was 7.87% (inactive).
As to `CCOC(=O)c1ccc(N2C(=O)C(CC(N)=O)N(CCc3ccc(OC)c(OC)c3)C2=S)cc1` (stereo not given), the percent of DMSO control GFP in assay [1] is 96.9% (inactive). Further, the GFP response vs DMSO in [2] was 105% (inactive); in [4], 96.4% (inactive). For the same molecule, the percent response of DMSO control in [3] is 94.9% (inactive). In addition, in assay [5], the GFP response, % of DMSO was 88.8% (inactive). The double positive events in [6] stood at 46.3%. In assay [6], the vesicle binding response was 153% (inactive). The inhibition was -10.5% (inactive) in [7], 18.9% (inactive) in assay [10] and 21% (inactive) in assay [14]. Moreover, the superoxide response (% of plate) in assay [8] is 107% (inactive). The aptamer binding inhibition in [9] is 2% (inactive). Besides, the response in assay [11] was 1.03% (inactive). Moreover, the binding (% of control) in assay [12] was 97.2% (inactive). Further, the efflux inhibition (fraction of control) in assay [13] is 0.75 (active). The differentiation response in assay [15] is -21.2% (inactive).

The values are drawn from PubChem BioAssay.
